# RXFP1 agonist: agonists of human relaxin receptor RXFP1. HEK293T-RXFP1 cAMP TR-FRET, 30 min; response scale: percent of porcine relaxin response, buffer zero. Q9HBX9. Potency, µM (titrated, usually from 57.5 µM), for inactives: at the highest dose activation, hits mostly activators. 0.3% of 370,000 active; active means well fitted activation curve with a large enough effect; inconclusive means small, poorly fitted or top-dose-only effect; further: potency means the concentration at half of the fitted maximal effect; on the % scale 0 is the no-effect control and ±100 the full control effect; nearly all actives have a fitted effect of over 60% in size
# Target sequence (Q9HBX9 whole entry, looked up): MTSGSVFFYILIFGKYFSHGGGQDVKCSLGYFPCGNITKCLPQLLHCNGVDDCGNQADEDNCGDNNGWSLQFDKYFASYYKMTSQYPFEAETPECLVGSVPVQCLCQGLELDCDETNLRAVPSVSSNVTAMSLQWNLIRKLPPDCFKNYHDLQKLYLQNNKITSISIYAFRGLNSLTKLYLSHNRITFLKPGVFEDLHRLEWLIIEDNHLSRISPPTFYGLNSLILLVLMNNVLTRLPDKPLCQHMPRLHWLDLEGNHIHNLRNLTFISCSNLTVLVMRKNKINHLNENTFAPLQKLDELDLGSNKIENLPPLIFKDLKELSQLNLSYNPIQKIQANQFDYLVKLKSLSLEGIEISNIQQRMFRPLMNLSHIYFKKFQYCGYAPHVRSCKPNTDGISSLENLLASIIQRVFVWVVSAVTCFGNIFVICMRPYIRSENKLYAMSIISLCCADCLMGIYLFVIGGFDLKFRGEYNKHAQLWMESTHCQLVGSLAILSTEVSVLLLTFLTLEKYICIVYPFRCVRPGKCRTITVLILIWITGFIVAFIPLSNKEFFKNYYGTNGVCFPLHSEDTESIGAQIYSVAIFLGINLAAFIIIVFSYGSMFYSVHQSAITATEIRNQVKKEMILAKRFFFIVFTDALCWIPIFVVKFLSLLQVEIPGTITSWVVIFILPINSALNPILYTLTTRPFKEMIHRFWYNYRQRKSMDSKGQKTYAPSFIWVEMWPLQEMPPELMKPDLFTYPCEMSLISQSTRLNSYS
#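 HEK293T cells stably expressing RXFP1 were pretreated with the PDE4 inhibitor Ro 20174, exposed to compounds for 30 min at 37C, lysed, and cAMP was read by TR-FRET. Data normalized to buffer (basal) and 29 nM porcine relaxin (100%).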
# gsp agonist: agonists of gsp mutant (McCune-Albright syndrome) | 0.13% of 340,000 active | Potency, µM (series often up to 76.9 µM), for inactives: top-dose activation (cAMP increase), hits mostly activators | gsp mutant cells, cAMP HTRF, 30 min; active means well fitted activation curve with a large enough effect; inconclusive means small, poorly fitted or top-dose-only effect, or another doubt; inactive means no such curve, though single readings can be large or run the other way; cell line not stated here;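 further: phosphodiesterase inhibitor Ro 20-1724 added with compounds to block cAMP breakdown; potency means the concentration at half of the fitted maximal effect; nearly all actives have a fitted effect of over 60% in size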
#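 Cells stably selected in G418 were plated at 2000/well, grown 16-24 hr, then given compounds in DMSO with the PDE inhibitor […] (300 uM solution added) for 30 min at 37C; cAMP was read by HTRF.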
# TRPV1 agonist: human TRPV1 agonism; Q8NER1; TRPV1-expressing cells, Fluo-8 calcium influx, agonist mode; activation, % at 8.33 µM; 0.19% of 320,000 active; AID 540275; in the data active means activation above about 80%; inconclusive means between about 30% and that limit; further: 0% is about no effect
#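 TRPV1-expressing cells were cultured overnight at 35.5C and loaded with Fluo-8 calcium dye for 40 to 90 min at room temperature. After a 10 s baseline, compound was added and calcium influx was read kinetically for 3 min (ex 480/em 520 nm).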
# gsp antag: gsp mutant antagonism; Potency, µM (series often up to 76.9 µM), for inactives: at the top dose activity change, negative = inhibition, usual class: inhibitors; gsp-mutant cells, cAMP HTRF, 30 min; 0.4% of 340,000 active; AID 624288; calls by dose curve; cell line not stated here;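 further: intracellular cAMP measured with PDE inhibitor Ro 20-1724 present during compound exposure; potency means the concentration at half of the fitted maximal effect; on the % scale 0 is the no-effect control and ±100 the full control effect; nearly all actives have a fitted effect of over 65% in size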
#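 Cells in G418 medium, seeded 16-24 h, 37C; buffer exchange to DPBS + 1 mM CaCl2, 0.5 mM MgCl2, 0.05% BSA; cpds in DMSO + […] (300 uM stock), 30 min 37C; HTRF cAMP detection.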
# RXFP1 antag: RXFP1 (human) relaxin receptor antagonism | HEK293-RXFP1, relaxin-stimulated cAMP HTRF, 30 min; hits give low values | activity change, negative = inhibition, % at 57.5 µM | AID 1259400 | 0.59% of 350,000 active | Q9HBX9;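 active means activity change of -60% or lower, but not beyond a set lower limit; inconclusive means change between -60% and -40%, or beyond the set limit; inactive means change above -40%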; further: on the % scale 0 is the no-effect control and ±100 the full control effect
# TRPV1 potentiator: potentiators of human vanilloid receptor 1 (TRPV1); TRPV1-expressing cells, Fluo-8 calcium influx, capsaicin EC20 potentiation; AID 540277; 0.02% of 320,000 active; potentiation, % at 8.33 µM; in the data active means potentiation above about 80%; inconclusive means between about 30% and that limit; further: 0% is about no effect
#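 Fluo-8 calcium influx in TRPV1-expressing cells, kinetic read (ex 480/em 520 nm). Compound added and read 3 min for agonist activity, followed by capsaicin at EC20 final and 2 min further read for enhancement.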
# Numbers without * were called inactive; ? = inconclusive; . = no result given; ! = a repeat was not active; [ ] = another dose, or the depositor's remark. In the library only some 1.1% were active in any assay of this set; here they are far more common.
SMILES,RXFP1 agonist,gsp agonist,TRPV1 agonist,gsp antag,RXFP1 antag,TRPV1 potentiator
NS(=O)(=O)c1cc(C(=O)NN2C[C@H]3[C@H]4CCC(C4)[C@H]3C2)ccc1Cl,.,.,.,.,-7,.
Cc1cccc(-c2cc3nc(C)c(C)c(NCCCn4ccnc4)n3n2)c1,8%,-3%[15.4 µM],5,-18%,-98*,-5
CCOc1ccc(C(=O)NNC(=O)CN2C(=O)C3CC=CCC3C2=O)cc1OC (stereo not given),.,4%,.,5%,5,.
Cc1c(O)nc(SCC(=O)Nc2ccc3c4c(cccc24)CC3)n(-c2ccccc2)c1=O,-1%,-5%[15.4 µM],-9,-10%,-14,6
COc1ccc(-c2cc(OC(=O)c3ccccc3C)c3c(C)oc(C)c3c(=O)c2)cc1,0%,.,.,.,-16,.
CC12CCC(=O)N1C(C(=O)Nc1nc3ccc(S(C)(=O)=O)cc3s1)CS2 (stereo not given),4%,11%,0,2%,-3,2
CC(=O)Nc1cccc(NC(=O)/C=C/c2ccc(S(=O)(=O)N3CCOCC3)cc2)c1,.,-18%[15.4 µM],.,-7%,-14,.
CC(C)(C)c1ccc(C(=O)CCC(=O)OCC(=O)NCCc2ccc(S(N)(=O)=O)cc2)cc1,0%,1%,3,32µM*,-39,5
O=C(NCCCN1CCCC1)[C@H](CSCc1ccccc1)N1Cc2ccccc2C1=O,1%,5%[15.4 µM],-3,11%,-60*,21
CCCNC(=O)Cn1nc(-c2ccc(F)cc2)c2cnc3ccc(F)cc3c21,3%,.,.,.,1,.
O=C(NCc1ccccc1F)c1ccc2c(c1)OCCO2,0%,-8%[15.4 µM],5,7%,-5,-6
Clc1ccc(OCCNCCc2ccccc2)cc1,1%,-30%,5,9%,-12,-1
COc1ccccc1CN1CCC(n2nccc2NC(=O)CCCc2ccccc2)CC1,0%,-42%,6,3%,-1,-2
O=C(CCCn1c(=S)[nH]c2cc3c(cc2c1=O)OCO3)NCc1cccc(Cl)c1,?,11%,-2,-3%,-103*,-38
CN(CC(=O)Nc1ccccc1Cl)C(=O)COC(=O)Cc1c(F)cccc1Cl,13µM*,10%,7,7%,-7,-3
COCCCNC(=O)CCc1c(C)nc2c(c(C)nn2-c2ccc(C)cc2)c1C,0%,-1%,?,-22%,2,-25
CC(C)(C)OC(=O)NCCCCCNC(=O)c1nc[nH]c1C(=O)NCc1ccc(CNC(=O)OC(C)(C)C)cc1,.,.,.,40µM*,.,.
O=[N+]([O-])c1c(Nc2ccccc2O)ccc2nonc12,4%,1%[15.4 µM],-3,-17%,-31,-1
CCCc1ncc(C(=O)O)s1,.,.,.,.,0,.
CCOC(=O)CC1C(=O)NCCN1c1nc2ccc(C)cn2c(=O)c1/C=C1\SC(=S)N(CC(C)C)C1=O (stereo not given),4%,9%[15.4 µM],?,-26%,-3,7
O=c1c2ccccc2[nH]c(=S)n1CCc1ccccc1,-1%,-15%,-5,11%,-11,26
Cc1cccc(C)c1NC(=O)CSc1nnc(-c2ccco2)c(-c2ccco2)n1,0%,9%[15.4 µM],-2,-9%,-68*,-16
NC(=O)C1CCN(C(=O)c2ccc3nc(-c4ccccc4)c(-c4ccccc4)nc3c2)CC1,1%,-50%,81*,-19%,4,-2
CN(Cc1ccco1)S(=O)(=O)c1nnc(NC(=O)c2ccccc2Cl)s1,11µM*!,?,2,?,-10,-3
Cc1ccc(OCC(=O)N2CCN(c3nnc(-c4ccc(C)cc4)c4ccccc34)CC2)cc1,0%,1%,?,35µM*,-5,-8
SMILES,RXFP1 agonist,gsp agonist,TRPV1 agonist,gsp antag,RXFP1 antag,TRPV1 potentiator
CC(=O)O[C@H]1CC[C@@]2(C)C(=CC[C@@H]3[C@@H]2CC[C@]2(C)C(C(C)=O)=CC[C@@H]32)C1,.,.,.,.,-10,.
Cc1ccccc1OCc1nnc(SCC(=O)Nc2ccc3nc(SCC(=O)NC(C)(C)C)sc3c2)n1C,1%,?,0,32µM*,-7,5
O=c1ccc2c(-c3ccccc3)c3ccc(O)cc3oc-2c1,-3%,34%,2,?,-6,-4
COc1ccc(NCc2nnc3n2CCCCC3)c(OC)c1,-7%,.,.,.,.,.
CCc1ccc(OCC(=O)N(Cc2ccc(C)cc2)Cc2ccco2)cc1,0%,.,.,.,-61*,.
N#CC(C#N)=C1C=C2C=C(N3CCCCC3)CCC2CC1 (stereo not given),1%,37%,102*,40µM*,-11,0
CCN1CCN(CCNC(=O)c2ccc3c(c2)N(Cc2cccc(Cl)c2)C(=O)c2ccccc2S3=O)CC1 (stereo not given),-1%,?,1,-1%,2,6
O=C(/C=C/c1ccccc1)NC(=S)Nc1ccc(CN2CCOCC2)cc1,2%,-2%[15.4 µM],-1,?,-63*,-2
Cc1cccc(NC(=O)NNC(=O)c2cc3ccccc3cc2O)c1C,-2%,-2%[15.4 µM],3,-15%,-66*,4
CCc1nc(Nc2ccc3c(c2)OCCO3)c2oc3ccccc3c2n1,1%,-22%,89*,-6%,-22,-6
Cc1nc2scc(C)n2c(=O)c1S(=O)(=O)NCc1ccc(F)cc1,16%,-15%,4,-9%,9,23
Cc1c(OCC(=O)N2CCC(C(N)=O)CC2)ccc2c1oc(=O)c1ccccc12,19%,.,91*,-9%,.,7
CCc1ccc(OCCCC(=O)NCc2ccccc2)cc1,5%,-23%,83*,11%,9,-12
COc1cccc(C2c3cc4c(cc3OC(C)(N3CCCC3)C2C)OCO4)c1O (stereo not given),.,-5%,.,21%,-6,.
CCN(C(=O)COC(=O)c1cc(-c2ccccc2)nc2ccc(Br)cc12)C1CCS(=O)(=O)C1 (stereo not given),25µM*,59%[15.4 µM],-1,?,7,2
O=S(=O)(Nc1ccc(-c2ccc(N3CCOCC3)nn2)cc1)c1ccc(Cl)c(Cl)c1,-3%,19%[15.4 µM],2,35µM*,-12,-1
Cc1ccc(CN(Cc2ccco2)C(=O)COc2ccc(C)c(C)c2)cc1,0%,.,.,.,.,.
Cc1ccc(C)c(S(=O)(=O)N2CCN(C(=O)Cn3[nH]c(=O)c4ccccc4c3=O)CC2)c1,1%,7%[15.4 µM],-5,-5%,2,-5
COCC(=O)N(C)C[C@H]1Oc2cc(C#Cc3cccnc3)ccc2S(=O)(=O)N([C@H](C)CO)C[C@H]1C,.,-26%,.,.,2,.
CC(C)C[C@H](NC(=O)N1CCn2c1nc1ccccc12)C(=O)NC1CCCCC1,1%,38%,?,11%,-67*,-27
CCCOc1ccc(CN2C(=O)C(=O)c3cccc(C)c32)cc1,-2%,.,.,.,-13,.
CCCc1nnc(NC(=O)c2nc(S(=O)(=O)Cc3ccc(C)cc3)ncc2Cl)s1,-3%,-11%,3,28µM*,-11,20

# Screening results deposited in PubChem by National Center for Advancing Translational Sciences (NCATS).
